The structures appear in SMILES notation. Inconclusive results are not listed. Active and inactive are the calls of the source. Unless noted, calls follow the shape of the dose curve; as a rule, active = well fitted curve in the direction sought with a large enough effect in the repeat runs; inconclusive = weak or mixed curves; inactive = no such curve, though single readings can be large; an effect the other way counts as inactive or inconclusive.

These results are taken from PubChem BioAssay (Tox21).

Assay [1] in a line: qHTS assay to identify small molecule agonists of the vitamin D receptor (VDR) signaling pathway - cell viability counter screen (AID 743224). Also: nearly all actives have a fitted effect of over 50% in size. Also: potency is read from the fitted curve at half-maximal effect. A digest of the protocol: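 VDR-bla cell line, quantitative HTS format; 16 h compound incubation (37C, 5% CO2); ATP-based CellTiter-Glo luminescence measured in the reporter assay wells.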
A short description of assay [2]: qHTS assay to identify small molecule antagonists of the vitamin D receptor (VDR) signaling pathway - cell viability counter screen (AID 743225). Also: nearly all actives have a fitted effect of over 50% in size. Also: potency is read from the fitted curve at half-maximal effect. A digest of the protocol: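 HEK293T VDR-bla; cpd + 1a,25-(OH)2D3 3 nM final, 16 h 37C/5% CO2; B/G FRET substrate 2 h RT; then CellTiter-Glo 30 min RT, luminescence.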
(In general: qHTS replaces the single test concentration by a dilution series.)

The nature of assay [3]: qHTS assay to identify small molecule agonists of the NFkB signaling pathway (AID 1159509; active = well fitted curve in the direction sought with a large enough effect in the signal ratio in the repeat runs, not every such curve was filed as active; the % refers to the signal ratio). A digest of the protocol: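 ME-180 NFkB-bla, 2,000 cells/well, overnight plating; cpd pinned in DMSO, 5 h 37 C; B/G FRET substrate 1.5 h RT; ex 405, em 460/530 nm.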
A short description of assay [4]: qHTS assay to identify small molecule agonists of the endoplasmic reticulum stress response signaling pathway (AID 1159516; active = well fitted activation curve with a large enough effect in the signal ratio in the repeat runs, not every such curve was filed as active; the % refers to the signal ratio). A digest of the protocol:
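ER stress element reporter (bla) in HeLa. 1,500 cells/well, overnight attachment; 5 hr compound; 2 hr RT substrate; dual-emission fluorescence.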

Assay [5] can be described thus: qHTS assay to identify small molecule agonists of the endoplasmic reticulum stress response signaling pathway - cell viability counter screen (AID 1159517; calls by dose curve;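 also: HeLa cells carrying an ER stress response element beta-lactamase reporter; nearly all actives have a fitted effect of over 50% in size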). Put shortly: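 CellTiter-Glo was added to wells already read for beta-lactamase FRET, and luminescence was recorded 30 min later. Cells: ESRE-bla HeLa, 1,500 per well, compound exposure 5 hr at 37 C.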
Assay [6] in a line: qHTS assay to identify small molecule antagonists of the retinoid-related orphan receptor gamma (ROR-gamma) signaling pathway - cell viability counter screen (AID 1159520). Also: nearly all actives have a fitted effect of over 50% in size. Put shortly: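 Tet-on ROR gamma CHO cells (1,000/well) were plated 4 hr, given compounds in DMSO for 2 hr at 37 C, then induced with 1 uM final doxycycline for 16 hr. Viability was read as ATP by CellTiter-Glo luminescence after 30 min.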

In assay [7] the target is Nuclear receptor ROR-gamma (Homo sapiens) (UniProt P51449). In words: qHTS assay to identify small molecule antagonists of the retinoid-related orphan receptor gamma (ROR-gamma) signaling pathway (AID 1159521; also: nearly all actives have a fitted effect of over 50% in size; also: potency is read from the fitted curve at half-maximal effect). A digest of the protocol:
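Cells were plated, rested 4 h at 37 C, exposed to compounds for 2 h, then given 1 uM final doxycycline hyclate to induce RORγ expression. After 16 h, ONE-Glo luminescence from the ROR response element reporter was measured.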

Assay [8] is described as follows: qHTS assay to identify small molecule agonists of the AP-1 signaling pathway (AID 1159526; calls by dose curve).
Assay [9] addresses Retinoic acid receptor RXR-alpha (Homo sapiens) (UniProt P19793). Briefly: qHTS assay to identify small molecule agonists of the RXR signaling pathway (AID 1159527; calls by dose curve; also: nearly all actives have a fitted effect of over 35% in size). A digest of the protocol: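 Cells plated at 2,000/well, rested 5 hr at 37 C, pin-dosed with DMSO compound solutions, incubated 16 hr, then loaded with B/G FRET substrate for 2 hr at RT before dual-emission fluorescence reading.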

The nature of assay [10]: qHTS assay to identify small molecule agonists of the RXR signaling pathway - cell viability counter screen (AID 1159529). Also: nearly all actives have a fitted effect of over 50% in size. Also: potency is read from the fitted curve at half-maximal effect. Put shortly:
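Steps: seed RXR-alpha-UAS-bla HEK 293T cells in assay medium containing 2% charcoal-stripped FBS; incubate 5 hr; add compounds in DMSO; incubate 16 hr at 37 C; after the bla read, add CellTiter-Glo and read luminescence at 30 min.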

Assay [11] in a line: qHTS assay to identify small molecule antagonists of the retinoid acid receptor (RAR) signaling pathway - cell viability counter screen (AID 1159551). Also: nearly all actives have a fitted effect of over 35% in size. Put shortly:
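Following overnight attachment, C3RL4 reporter cells received DMSO-dissolved compounds and then retinol (1 uM final). Six hours later at 37 C, ATP content was measured by CellTiter-Glo luminescence.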

Assay [12] is described as follows: qHTS assay to identify small molecule antagonists of the retinoic acid receptor (RAR) signaling pathway (AID 1159552; also: nearly all actives have a fitted effect of over 50% in size; also: potency is read from the fitted curve at half-maximal effect). Put shortly: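 Retinol at 1 uM final stimulated RARE-luciferase expression in C3RL4 cells exposed to test compounds for 6 hr at 37 C. Reduced luminescence, read 30 min after detection reagent, indicated pathway antagonism.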
Assay [13] in a line: qHTS assay to identify small molecule agonists of the retinoic acid receptor (RAR) signaling pathway (AID 1159553). Conditions: C3RL4 RARE luciferase reporter, agonist, 6 h; activation: at 73.3 µM (top of the series). Put shortly: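 Cell line C3RL4, RARE luciferase reporter. Treatment: compounds in DMSO, 6 hr, 37 C, 5% CO2, after overnight plating. Detection: luminescence, 30 min RT after reagent.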

Assay [14] in a line: qHTS assay to identify small molecule agonists of the AP-1 signaling pathway - cell viability counter screen (AID 1159525; calls by dose curve; also: nearly all actives have a fitted effect of over 55% in size; also: potency is read from the fitted curve at half-maximal effect). Put shortly: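 ME-180 AP-1-bla, 2500 cells/well, Opti-MEM + 0.5% dialyzed FBS; overnight 37 °C; cpd 15-pt titration, 5 h 37 °C; CellTiter-Glo 30 min RT; luminescence read; normalised to TOAB and DMSO controls.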
Assay [15] can be described thus: qHTS assay to identify small molecule antagonists of the estrogen related receptor signaling pathway with the pleiotropic PPARgamma coactivator (PGC) cell viability counter screen (AID 1224822). A digest of the protocol: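 qHTS format, DMSO compound stocks pin-transferred onto PGC/ERR cells 6 h after plating; 17.5 h exposure at 37 C, then CellTiter-Fluor fluorescence.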

Sequence of Retinoic acid receptor RXR-alpha (Homo sapiens) (P19793 whole entry, looked up): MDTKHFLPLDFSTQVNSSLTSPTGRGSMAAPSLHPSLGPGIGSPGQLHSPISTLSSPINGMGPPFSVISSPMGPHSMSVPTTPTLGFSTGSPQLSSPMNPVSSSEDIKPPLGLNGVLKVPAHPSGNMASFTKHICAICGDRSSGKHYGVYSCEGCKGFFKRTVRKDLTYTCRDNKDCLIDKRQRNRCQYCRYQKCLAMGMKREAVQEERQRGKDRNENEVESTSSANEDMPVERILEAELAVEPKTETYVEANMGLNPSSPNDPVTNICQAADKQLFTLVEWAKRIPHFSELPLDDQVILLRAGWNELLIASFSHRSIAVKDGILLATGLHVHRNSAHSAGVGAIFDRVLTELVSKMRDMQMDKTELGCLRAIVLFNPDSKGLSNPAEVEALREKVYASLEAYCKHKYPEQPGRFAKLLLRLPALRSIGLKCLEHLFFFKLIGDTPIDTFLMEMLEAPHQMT

In the case of `CCC(=O)C1CC(C(C)C)CC=C1C` (stereo not given), the Potency result in assay [1], in [2], in assay [3], in assay [4], in assay [5] and in assay [6] was “inactive” each time. Further, the Potency result in assay [7], in [8], in assay [9], in [10], in [11] and in assay [12] was “inactive” each time. Further, the Potency entry in assay [13] was “inactive”.

With `COc1ccccc1NC(=O)c1cc2ccccc2cc1O`, the Potency in assay [1] is 21.9 µM (active); in [2] it was 38.9 µM (active); in assay [7], 30.6 µM (active). For the same molecule, the Potency result in [3], in assay [4], in assay [5], in assay [14], in assay [8] and in assay [10] was “inactive” each time. Besides, the Potency result in assay [11] and in [12] was “inactive” throughout.

Consider `NC(=O)c1ccncc1`, for which the Potency entry in assay [1], in assay [2], in assay [3], in assay [4], in assay [5] and in [7] was “inactive” in each case. In addition, the Potency result in [14], in [8], in assay [9], in assay [10], in [11] and in assay [12] was “inactive” throughout. Also, the Potency entry in assay [13] is “inactive”.

With `CC(C)=CCC/C(C)=C/CC/C(C)=C/CCC(=O)OC/C=C(\C)CCC=C(C)C`, the Potency result in assay [1], in assay [2], in assay [3], in [4], in assay [5] and in assay [7] was “inactive” each time. Besides, the Potency result in [14], in assay [8], in assay [9], in [10], in assay [11] and in assay [12] was “inactive” throughout. The Potency entry in assay [13] was “inactive”.

Regarding `O=c1[nH]ncc2ccccc12`, the Potency entry in assay [1], in assay [2], in assay [3], in [4], in [5] and in assay [7] was “inactive” each time. For the same molecule, the Potency entry in [14], in [8], in assay [10], in assay [11], in [12] and in assay [13] was “inactive” in each case.

Consider `FC(F)(F)c1ccccc1Cl`, for which the Potency result in assay [1], in [2], in assay [3], in assay [4], in assay [5] and in assay [6] was “inactive” each time. Further, the Potency result in [14], in assay [8], in assay [9], in [10], in assay [11] and in assay [12] was “inactive” each time. The Potency entry in [13] is “inactive”.

Regarding `COc1cc(C(=O)NCCCCCC(=O)O)cc(OC)c1OC`, the Potency result in assay [1], in assay [2], in assay [3], in assay [4], in assay [5] and in assay [7] was “inactive” throughout. Moreover, the Potency entry in assay [14], in [8], in assay [9], in [10], in assay [11] and in assay [12] was “inactive” each time. In assay [13], the Potency entry was “inactive”.

Consider `C[C@@H](CN(C)C)CN1c2ccccc2Sc2ccccc21`, for which the Potency entry in [1], in [2], in assay [3], in [4], in assay [5] and in [14] was “inactive” each time. Also, the Potency entry in assay [11] is “inactive”. Further, the Potency in [7] was 26.6 µM (active).

For the molecule `Nc1nc2ccc([N+](=O)[O-])cc2s1`, the Potency entry in [1], in assay [3], in assay [4], in assay [5], in [6] and in assay [12] was “inactive” each time. The Potency entry in [13] was “inactive”. Also, the result in assay [15] was inactive.

For the molecule `CC(C)Nc1cccnc1N1CCN(C(=O)c2cc3cc(NS(C)(=O)=O)ccc3[nH]2)CC1`, the Potency entry in assay [1], in assay [2], in assay [3], in assay [4], in assay [5] and in assay [6] was “inactive” each time. Also, the Potency result in assay [14], in assay [8], in assay [9], in assay [10], in [11] and in assay [12] was “inactive” each time. The Potency result in assay [13] was “inactive”.

Consider `N#CCCN(CCO)CCO`, for which the Potency result in assay [1], in [2], in [3], in assay [4], in assay [5] and in assay [6] was “inactive” throughout. Moreover, the Potency entry in assay [7], in assay [10] and in [11] was “inactive” in each case.

For `CCC=CC#N`, the Potency entry in assay [1], in assay [3], in assay [4], in assay [5], in assay [6] and in assay [14] was “inactive” each time. For the same molecule, the Potency result in [8], in assay [9], in assay [10] and in assay [11] was “inactive” each time.

With `O=[N+]([O-])c1cc(C2CCCCC2)c(O)c([N+](=O)[O-])c1`, the Potency result in assay [3], in [4], in assay [5], in assay [14], in assay [9] and in [11] was “inactive” in each case. Further, the Potency result in assay [13] was “inactive”. The Potency in assay [7] was 4.31 µM (active).

For `CCOC(=O)[C@H](CCc1ccccc1)N[C@@H](C)C(=O)N(CC(=O)O)C1Cc2ccccc2C1`, the Potency result in assay [1], in assay [2], in assay [3], in [4], in assay [5] and in assay [7] was “inactive” each time. For the same molecule, the Potency entry in assay [8] and in [11] was “inactive” throughout. Besides, the Potency in assay [14] was 19 µM (active); in assay [10], 5.35 µM (active).

With `CC(C)(C)CC(=O)OCC(=O)[C@@]1(O)CC[C@H]2[C@@H]3CCC4=CC(=O)C=C[C@]4(C)[C@H]3[C@@H](O)C[C@@]21C`, the Potency entry in assay [1], in assay [2], in assay [3], in [4], in assay [5] and in assay [6] was “inactive” in each case. Further, the Potency entry in assay [8], in assay [11] and in assay [13] was “inactive” throughout. The Potency in [7] is 26.6 µM (active); in [12], 33.5 µM (active).

Consider `Cc1ccccc1N=C(N)Nc1ccccc1C`, for which the Potency result in assay [1], in assay [3], in assay [4], in [5], in assay [7] and in [14] was “inactive” in each case. Further, the Potency entry in [8], in assay [9], in [10], in [11], in assay [12] and in [13] was “inactive” throughout.

Consider `CC(=O)N/N=C/c1ccc([N+](=O)[O-])o1`, for which the Potency entry in assay [1], in assay [2], in assay [3], in assay [4], in assay [5] and in assay [7] was “inactive” each time. Also, the Potency entry in [8], in [10] and in assay [11] was “inactive” in each case. Moreover, the Potency in assay [12] was 29.8 µM (active).

On to `O=C1c2ccccc2C(=O)N1CCc1noc(-c2ccc(CN3CCCCCC3)s2)n1`, for which the Potency entry in assay [2], in assay [3], in assay [4], in assay [5], in assay [6] and in assay [14] was “inactive” in each case. The Potency result in assay [8], in [10], in assay [11], in [12] and in assay [13] was “inactive” throughout.

With `CC(=O)OCC[N+](C)(C)C`, the Potency result in [1], in [2], in [3], in assay [4], in [5] and in assay [6] was “inactive” each time. Also, the Potency result in assay [7], in assay [10], in assay [11], in [12] and in [13] was “inactive” throughout.

Consider `CCC(OCCCOC)OC(C)=O` (stereo not given), for which the Potency result in assay [1], in assay [2], in assay [3], in assay [4], in assay [5] and in assay [7] was “inactive” throughout. The Potency entry in [14], in assay [8], in assay [9], in assay [10], in assay [11] and in assay [12] was “inactive” in each case. Further, the Potency entry in assay [13] is “inactive”.

Take `CN1C(=O)OC(C)(C)C1=O`: the Potency result in assay [1], in [2], in [3], in assay [4], in assay [5] and in assay [7] was “inactive” each time. In addition, the Potency result in assay [14], in assay [8], in assay [9], in assay [10], in [11] and in assay [12] was “inactive” each time. Moreover, in assay [13], the Potency result is “inactive”.
